Assay results published in PubChem BioAssay (NCATS).
Records with an inconclusive call do not appear. Entries that show only a call come without a potency. The source made the active and inactive calls. The call rests on the fitted dose curve; in most records, active means well fitted inhibition curve with a large enough effect; inconclusive means small, poorly fitted or top-dose-only effect; inactive means flat fitted curve, though single readings scatter.
Potency means the concentration at half of the fitted maximal effect.

The compounds below were run on ATS189 (assay: qHTS profiling for inhibitors of Plasmodium falciparum proliferation (AID 504749; further: nearly all actives have a fitted effect of over 60% in size)). Conditions: P. falciparum in erythrocytes, SYBR Green DNA, 72 h; series mostly up to 12.8 µM.
Procedure, shortened: (§1)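 SYBR Green fluorescence of parasite DNA, read after lysis and overnight dark incubation, measured growth over 72 h in erythrocyte culture at 0.3% parasitemia and 2.5% hematocrit. Data normalised to DMSO and 0.29 uM artemisinin, with plate-drift correction.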
With `CC1(C)S[C@H]2C(NC(=O)[C@@H](N)c3ccc(O)cc3)C(=O)N2[C@@H]1C(=O)O` (stereo not given in full) the Potency was “inactive”.
`CN(C)CCc1c[nH]c2ccc(CC3COC(=O)N3)cc12` (stereo not given) was tested, and the Potency was “inactive”.
In the case of `NC(CCC(=O)N[C@@H](CS)C(=O)NCC(=O)O)C(=O)O` (stereo not given in full), the Potency is reported as 8.91 µM (active).
In the case of `CC(C)Oc1ccc2c(=O)cc(-c3ccccc3)oc2c1`, the Potency is reported as “inactive”.
With `N[C@@H]1C(O)OC(CO)C(O)C1O` (stereo not given in full) the Potency was “inactive”.
With `CC(=O)[C@]1(O)CCC2C3C=C(Cl)C4=CC(=O)C5CC5[C@@]4(C)C3CC[C@]21C` (stereo not given in full) the Potency was “inactive”.
For `CO[C@]12C(COC(N)=O)C3=C(C(=O)C(C)=C(N)C3=O)N1CC1NC12` (stereo not given in full), the Potency was 1.26 µM (active).
With `C[C@@]12C=CC(=O)C=C1CCC1C3CC(O)[C@@](O)(C(=O)CO)[C@]3(C)CC(O)[C@]12F` (stereo not given in full) the Potency was “inactive”.
With `CCC1OC(=O)C(C)[C@@H](O[C@H]2C[C@@](C)(OC)C(O)C(C)O2)C(C)[C@@H](O[C@@H]2OC(C)CC(N(C)C)C2O)[C@@](C)(O)CC(C)C(=O)[C@@H](C)C(O)[C@]1(C)O` (stereo not given in full) the Potency was “inactive”.
`CC1C2CCC3C4CC=C5CC(N(C)C)CC[C@@]5(C)C4CC[C@@]32CN1C` (stereo not given in full) was tested, and the Potency was “inactive”.
For `OCC1OC(n2cnc3c(=S)nc[nH]c32)C(O)C1O` (stereo not given), the Potency was “inactive”.

What follows are compounds tested on ATS95 in the same assay as above. Conditions: P. falciparum in erythrocytes, SYBR Green DNA, 72 h; series mostly up to 12.8 µM.
Procedure, shortened: as §1
For `CC1(C)S[C@H]2C(NC(=O)[C@@H](N)c3ccc(O)cc3)C(=O)N2[C@@H]1C(=O)O` (stereo not given in full), the Potency was “inactive”.
For `CN(C)CCc1c[nH]c2ccc(CC3COC(=O)N3)cc12` (stereo not given), the Potency was “inactive”.
For `C[C@@]12CCC(=O)C=C1C=CC1C2CC[C@]2(C)C1CC[C@@]21CCC(=O)O1` (stereo not given in full), the Potency was “inactive”.
`CC(C)Oc1ccc2c(=O)cc(-c3ccccc3)oc2c1` was tested, and the Potency was “inactive”.
With `CCCCCCCCCc1ccc(OCCOCCOCCOCCOCCOCCOCCOCCOCCO)cc1` the Potency was “inactive”.
In the case of `N[C@@H]1C(O)OC(CO)C(O)C1O` (stereo not given in full), the Potency is reported as “inactive”.
In the case of `CCC(=O)O[C@@]1(C(=O)CCl)C(C)CC2C3CCC4=CC(=O)C=C[C@@]4(C)[C@]3(F)C(O)C[C@]21C` (stereo not given in full), the Potency is reported as 11.2 µM (active).
For `CC(=O)[C@]1(O)CCC2C3C=C(Cl)C4=CC(=O)C5CC5[C@@]4(C)C3CC[C@]21C` (stereo not given in full), the Potency was “inactive”.
For `CO[C@]12C(COC(N)=O)C3=C(C(=O)C(C)=C(N)C3=O)N1CC1NC12` (stereo not given in full), the Potency was 1 µM (active).
With `C[C@@]12C=CC(=O)C=C1CCC1C3CC(O)[C@@](O)(C(=O)CO)[C@]3(C)CC(O)[C@]12F` (stereo not given in full) the Potency was “inactive”.
`CCC1OC(=O)C(C)[C@@H](O[C@H]2C[C@@](C)(OC)C(O)C(C)O2)C(C)[C@@H](O[C@@H]2OC(C)CC(N(C)C)C2O)[C@@](C)(O)CC(C)C(=O)[C@@H](C)C(O)[C@]1(C)O` (stereo not given in full) was tested, and the Potency was “inactive”.
For `CC1C2CCC3C4CC=C5CC(N(C)C)CC[C@@]5(C)C4CC[C@@]32CN1C` (stereo not given in full), the Potency was “inactive”.
With `CCC(C)C(=O)OC1CC(O)C=C2C=CC(C)C(CCC(O)CC(O)CC(=O)O)C21` (stereo not given) the Potency was “inactive”.
With `OCC1OC(n2cnc3c(=S)nc[nH]c32)C(O)C1O` (stereo not given) the Potency was “inactive”.
